# Experimental data: PubChem BioAssay AID1042 (National Center for Advancing Translational Sciences (NCATS), 2008)
# Results filed as inconclusive are left out. Values without a mark were called inactive.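 How the source made its calls: active means raised CDH13 expression over DMSO controls, judged by fold change in triplicate runs, no set cutoff; inconclusive means doubtful CDH13 rise, criteria not stated; inactive means no rise, falls in expression ignored.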
# Assay: CDH13 Derepression/Induction Secondary Assay for qHTS Assay for Epigenetic Modulators
# Conditions: H358 cells, CDH13 mRNA qPCR, 72 h; hits give high values
# Excerpt: NIH Molecular Libraries Screening Centers Network [MLSCN] NIH Chemical Genomics Center [NCGC] MLSCN Grant: 1 X01 MH079860-01 Assay Provider: Elisabeth D. Martinez, University of Texas SW Medical Center NCGC Assay Overview: This secondary assay characterizes selected actives identified in the qHTS of the Locus Derepression (LDR) assay (PubChem AID 597). The LDR assay detects the derepression of a GFP reporter that is stably integrated in a region of the genome of murine c127i mammary cells that is presumably silenced. Compounds that cause derepression of the locus to express GFP are identified by enumerating GFP positive cells using a laser-scanning microplate cytometer. Selected LDR actives were assayed for the induction of CDH13 gene expression, a gene silenced by methylation of its promoter. […]
# NCGC Assay Protocol Summary Exponentially growing H358 non-small cell lung cancer cells were treated daily with fresh media containing the indicated concentrations of compounds for 72 hr. Cellular RNA was extracted, quantified, DNAse treated and reverse transcribed. The resulting cDNA was amplified in TaqMan real time quantitative PCR assays (Applied Biosystems) containing validated primers specific for CDH13 (Hs00169908.m1). […] Gene expression was measured by fold-induction over control DMSO-treated samples (36-37 average cycle time). […]
smiles,measurement,value
CN1CSC(=S)N(C)C1,fold change,1
